Results filed as inconclusive are left out. Unmarked numbers belong to inactive results. Activity calls are given as the source filed them. Calls follow the shape of the dose curve; as a rule, active = well fitted inhibition curve with a large enough effect; inconclusive = small, poorly fitted or top-dose-only effect; inactive = flat fitted curve, though single readings scatter.

The values below come from PubChem BioAssay (NCATS).

One test concerns HEK293. Kind of test: Cytotoxic Profiling of Annotated Libraries Using Quantitative High-Throughput Screening (AID 1296008). Also: potency is read from the fitted curve at half-maximal effect. As to max response: % is scaled to controls: 0 for no effect and ±100 for the full control effect. To be noted: Five cell lines viability, CellTiter-Glo ATP luminescence, 48-72 h; max response: active compounds read low. Summed up:
(§1)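 Compounds were pin-transferred onto cells and incubated 48 or 72 hr at 37 degree Celsius, 95% humidity. CellTiter-Glo was added, plates sat 10 min at room temperature, then ATP-coupled luminescence was imaged as the viability read-out.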
A general note: ATP-based viability assays read luminescence as a measure of living cells.

The test system of test [1] is HaCat. Described as above. Conditions: Five cell lines viability, CellTiter-Glo ATP luminescence, 48-72 h; max response: active compounds read low. Summed up: as §1
In a further test the test system is KB-3-1. Described as above. Conditions: Five cell lines viability, CellTiter-Glo ATP luminescence, 48-72 h; max response: active compounds read low. A digest of the protocol: as §1
Another test deals with NIH3T3. The description is as above. Conditions: Five cell lines viability, CellTiter-Glo ATP luminescence, 48-72 h; max response: active compounds read low. A digest of the protocol:
as §1

Test [2] deals with HACAT. The test is described as follows: qHTS assay to identify novel small-molecules to repurpose for Merkel cell carcinoma treatment (AID 1296009). Conditions: MCC and control cell lines, CellTiter-Glo viability, 72 h; series mostly up to 44.8 µM. A digest of the protocol: (§2)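 Luminescence from CellTiter-Glo, read 10 min after addition at room temperature, reported viability following a 72 hr, 37 degree celsius treatment with NPC or MIPE compounds in titration; values normalized to plate controls.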
On the technique in general: In qHTS, concentration-response curves come from the screen itself.

A further test has as its system HEK293T. The test is described as above. To be noted: MCC and control cell lines, CellTiter-Glo viability, 72 h; at 44.8 µM (top of the series) unless noted. Summed up: as §2
Also: nearly all actives have a fitted effect of over 60% in size.

With `CC(C)[N+]1(C)C2CCC1CC(OC(=O)C(CO)c1ccccc1)C2` (stereo not drawn), the max response in the test with HEK293 was -4.72%; with HaCat [1], -18.4%; with KB-3-1, -2.64%; in the test with NIH3T3, -9.66%.
With `O=C1NC(=O)C(c2cn(-c3ccccc3)nc2-c2ccc(F)cc2)N1` (stereo not drawn), in the test with HEK293, the max response was -6.53%. Also, in the test with HaCat [1], the Potency was 16.4 µM (active). Further, the compound was called inactive in the test on KB-3-1.
For `C[C@@H]1C(=O)O[C@H](C)[C@H]1CC(=O)[C@](C)(O)[C@H]1CC[C@@]2(O)C3=CC(=O)[C@@H]4C[C@@H](O)[C@@H](O)C[C@]4(C)C3CC[C@]12C` (stereo partly drawn), the max response with HEK293 is -19.4%; with HaCat [1], -15.8%; in the test on KB-3-1 it was -2.99%; with NIH3T3, 1.5%.
On to `C=CC(C)(C)c1[nH]c2cc3c(cc2c1CC1NC(=O)C2=CCCN2C1=O)C=CC(C)(C)O3` (stereo not drawn), for which the max response in the test on HEK293 was -27.4%; in the test on NIH3T3, -5.01%. The compound was called inactive in the test on HaCat [1] and with KB-3-1. Further, the Potency entry with HACAT [2] is “inactive”.
As for `COc1ccc(C[C@H](N)C(=O)N[C@@H]2[C@H](O)[C@H](n3cnc4c(N(C)C)ncnc43)O[C@@H]2CO)cc1`, the Potency was 1.16 µM (active) in the test on HEK293, 1.46 µM (active) with HaCat [1], 0.731 µM (active) with KB-3-1 and 4.61 µM (active) with NIH3T3.
Take `C[C@@H]1O[C@@H](O[C@@H]2[C@@H](O)[C@@H](O[C@]3(CO)O[C@H](CO)[C@@H](O)[C@@H]3OC(=O)/C=C/c3ccc(O)cc3)O[C@H](CO)[C@H]2OC(=O)/C=C/c2ccc(O)cc2)[C@H](O)[C@H](O)[C@H]1O[C@@H]1O[C@@H](C)[C@H](O[C@@H]2OC[C@](O)(CO)[C@H]2O)[C@@H](O)[C@H]1O`: the compound was called inactive in the test with HEK293 and in the test with HaCat [1]. The max response with KB-3-1 is 3.92%; with NIH3T3, -0.786%. Moreover, the outcome in the test on HACAT [2] and in the test on HEK293T was “inactive [at 9.27 µM]” throughout.
Regarding `C/C(=C\CCC(C)CCO)C(=O)OC1(C)CCC2C(C(=O)O)=COC(OC3OC(CO)C(O)C(O)C3O)C21` (stereo not drawn), the call with HEK293 and in the test on KB-3-1 was inactive. Besides, the max response in the test with HaCat [1] is -20.6%. In addition, the outcome in the test on NIH3T3 is “inactive; activator”; in the test with HEK293T, “inactive [at 17.4 µM]”.
Consider `Nc1nc2c(c(N3CCNCC3)n1)CCC1=C2[C@@H]2CCCC[C@@H]2O1`, for which the Potency in the test with HEK293 is 18.4 µM (active). For the same compound, in the test with HaCat [1], the compound was classed as inactive. Besides, the max response is -5.74% in the test with KB-3-1 and -4.38% with NIH3T3. Besides, the Potency result in the test on HACAT [2] was “inactive”.
On to `CC(C)=C/C=C\[C@H](C)[C@H]1CC[C@]2(C)C[C@@H]3C(C)=CC(=O)C3/C(CO)=C\C[C@@H]12` (stereo partly drawn), for which the max response was -20.2% in the test on HEK293 and 3.13% in the test on NIH3T3. The compound was classed as inactive with HaCat [1] and in the test with KB-3-1. The Potency result in the test with HACAT [2] was “inactive”.
On to `CCCCNc1ncc2c(-c3ccc(F)cc3)nn(CC3CCC(N)CC3)c2n1` (stereo not drawn), for which the max response with HEK293 is -110%. Besides, the Potency is 10 µM (active) with HaCat [1], 2.82 µM (active) in the test on KB-3-1 and 6.32 µM (active) with NIH3T3.
As for `OCc1ccc(O[C@@H]2O[C@H](CO)[C@@H](O)[C@H](O)[C@H]2O)cc1`, the max response is -0.162% in the test on HEK293, -3.37% in the test with KB-3-1 and 2.54% in the test with NIH3T3. Further, the call with HaCat [1] was inactive. In addition, the Potency entry in the test on HACAT [2] is “inactive”.
Consider `CC(=O)OC1CC2C3(C)CCC(OC(=O)CC(=O)O)C(C)(C)C3CCC2(C)C2(C)CCC(C3(C)CCC(=O)O3)C12` (stereo not drawn), for which the call in the test on HEK293 and in the test with KB-3-1 was inactive. The max response with HaCat [1] was 3.4%; in the test with NIH3T3, 2.16%. In addition, the outcome in the test on HEK293T was “inactive [at 17.4 µM]”.
For `C=CC(C)(C)c1[nH]c2cc3c(cc2c1CC1NC(=O)C2CCCN2C1=O)C=CC(C)(C)O3` (stereo not drawn), the outcome with HEK293, in the test on HaCat [1] and in the test on NIH3T3 was inactive. For the same compound, the max response in the test with KB-3-1 was 8.42%. Besides, the outcome in the test with HEK293T was “inactive [at 17.4 µM]”.
As for `COc1c(/C=C/C(C)(C)O)ccc2c1C(=O)OCc1cc(C)cc(O)c1O2`, the max response in the test on HEK293 was -114%; in the test with KB-3-1 it was -23.3%; with NIH3T3, 2.57%. Also, the compound was called inactive with HaCat [1]. In addition, the Potency entry in the test with HACAT [2] was “inactive”.
As to `Cc1ccc(S(=O)(=O)n2ccc(-c3c(-c4ccc(Cl)cc4)noc3C)n2)cc1`, in the test on HEK293, the Potency was 4.11 µM (active). The call in the test with HaCat [1] was inactive. The figures for the max response in the test on KB-3-1 and with NIH3T3 were -24.7% and -14.9%, respectively. Besides, the Potency entry in the test on HACAT [2] was “inactive”.
Take `CCOCc1cc(OC)c(-c2ccc(C[C@H](NC(=O)c3c(F)cccc3F)C(=O)O)cc2)c(OC)c1`: in the test with HEK293, the max response is -1.31%. The result in the test with HaCat [1] and with KB-3-1 was inactive. In addition, the Potency entry in the test on HACAT [2] is “inactive”.
In the case of `CN=C(N)NCCCCC/C=C(/C)CC(C)C1OC(=O)C(C)C(O)/C=C/C(C)C(O)CC(O)C(C)C(O)CCC(C)C(O)CC2(O)OC(CC(OC(=O)CC(=O)O)CC(O)CC(O)C(C)C(O)/C(C)=C/CCC1C)CC(O)C2O` (stereo not drawn), the max response in the test on HEK293 was -1.07%; with HaCat [1] it was -0.878%; in the test with KB-3-1 it was 1.79%; in the test with NIH3T3, 1.75%.
Take `CC1=C2C(O)C(=O)OC(c3ccoc3)C2(C)CCC1O` (stereo not drawn): the max response in the test with HEK293 was -2.84%; in the test on NIH3T3, 3.37%. Also, the compound was called inactive with HaCat [1] and in the test with KB-3-1. Moreover, in the test on HACAT [2], the Potency entry is “inactive”.
In the case of `CNC(C)C(=O)NC(C(=O)N1CCCC1c1nc(C(=O)c2ccc(F)cc2)cs1)C1CCCCC1` (stereo not drawn), the Potency in the test on HEK293 is 14.6 µM (active). In the test with HaCat [1], the outcome is “inactive; activator”. The max response with KB-3-1 is -9.35%. Also, the result with NIH3T3 was inactive. Further, the Potency entry in the test with HACAT [2] is “inactive”.
